Data as given in PubChem BioAssay AID1159580 (chemical genetic matrix, 2015).
Screen size: about 5,500 compounds; about 2,000 (36%) were called active. Not shown: some 18% with an inconclusive outcome. Rule as the data show it: active = normalized growth mostly below about 0.91 (no sharp cut-off); inconclusive = no clear call, values can overlap the other calls; inactive = mostly above about 0.92. This is one part of the list.

Assay: chemical genetic growth profiling, strain panel (AID 1159580);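 also: tested at 20 µM; growth read once vehicle control cultures reached saturation at 30 °C; 1 = growth at the plate median or of vehicle wells; lower values mean less growth of the strain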
Settings: growth OD

Measured: normalized growth

COc1ccc2cc3[n+](cc2c1OC)CCc1cc2c(cc1-3)OCO2
inactive: S. cerevisiae deletion strains, locus YKL009W, strain mrt4, stronger effect = lower value 0.922 | S. cerevisiae deletion strains, locus YKL068W, stronger effect = lower value 1 | S. cerevisiae deletion strains, locus YKL085W, strain MDH1 (second series), stronger effect = lower value 0.996 | S. cerevisiae deletion strains, locus YKL085W, strain MDH1, stronger effect = lower value 0.996 | S. cerevisiae deletion strains, locus YKL160W, strain elf1, stronger effect = lower value 0.985 | S. cerevisiae deletion strains, locus YKR026C, strain gcn3, stronger effect = lower value 0.994 | S. cerevisiae deletion strains, locus YKR091W, strain srl3, stronger effect = lower value 0.985 | S. cerevisiae deletion strains, locus YLL001W, strain dnm1, stronger effect = lower value 0.99 | S. cerevisiae deletion strains, locus YLL026W, stronger effect = lower value 1.02 | S. cerevisiae deletion strains, locus YLL041C, strain sdh2, stronger effect = lower value 0.989 | S. cerevisiae deletion strains, locus YLR027C, strain aat2, stronger effect = lower value 0.972 | S. cerevisiae deletion strains, locus YLR039C, strain RIC1, stronger effect = lower value 0.904 | S. cerevisiae deletion strains, locus YLR221C, strain rsa3, stronger effect = lower value 1 | S. cerevisiae deletion strains, locus YLR258W, strain gsy2, stronger effect = lower value 0.99 | S. cerevisiae deletion strains, locus YLR262C, strain YPT6 (second series), stronger effect = lower value 1.04 | S. cerevisiae deletion strains, locus YLR262C, strain YPT6, stronger effect = lower value 0.82 | S. cerevisiae deletion strains, locus YLR320W, strain mms22, stronger effect = lower value 0.993 | S. cerevisiae deletion strains, locus YLR342W, strain FKS1, stronger effect = lower value 0.979 | S. cerevisiae deletion strains, locus YLR357W, strain rsc2, stronger effect = lower value 0.948 | S. cerevisiae deletion strains, locus YLR370C, strain arc18, stronger effect = lower value 0.99 | S. cerevisiae deletion strains, locus YLR384C, strain iki3, stronger effect = lower value 0.975 | S. cerevisiae deletion strains, locus YML120C, strain ndi1, stronger effect = lower value 0.996 | S. cerevisiae deletion strains, locus YMR058W, strain fet3, stronger effect = lower value 0.985 | S. cerevisiae deletion strains, locus YMR078C, strain ctf18, stronger effect = lower value 0.912 | S. cerevisiae deletion strains, locus YMR125W, strain sto1, stronger effect = lower value 0.981 | S. cerevisiae deletion strains, locus YMR129W, stronger effect = lower value 0.991 | S. cerevisiae deletion strains, locus YMR205C, strain PFK2, stronger effect = lower value 0.967 | S. cerevisiae deletion strains, locus YMR231W, strain pep5, stronger effect = lower value 0.995 | S. cerevisiae deletion strains, locus YMR307W, strain GAS1, stronger effect = lower value 0.986 | S. cerevisiae deletion strains, locus YNL071W, strain lat1, stronger effect = lower value 0.991 | S. cerevisiae deletion strains, locus YNL183C, strain NPR1, stronger effect = lower value 0.855 | S. cerevisiae deletion strains, locus YNL209W, strain ssb2, stronger effect = lower value 0.98 | S. cerevisiae deletion strains, locus YNL248C, strain rpa49, stronger effect = lower value 0.975 | S. cerevisiae deletion strains, locus YNL250W, strain rad50, stronger effect = lower value 0.995 | S. cerevisiae deletion strains, locus YNL271C, strain bni1, stronger effect = lower value 0.963 | S. cerevisiae deletion strains, locus YNL298W, strain CLA4, stronger effect = lower value 0.971 | S. cerevisiae deletion strains, locus YNL322C, strain KRE1 (second series), stronger effect = lower value 0.987 | S. cerevisiae deletion strains, locus YNR049C, strain mso1, stronger effect = lower value 0.998 | S. cerevisiae deletion strains, locus YOR001W, strain rrp6, stronger effect = lower value 0.973 | S. cerevisiae deletion strains, locus YOR070C, strain gyp1, stronger effect = lower value 0.984 | S. cerevisiae deletion strains, locus YOR080W, strain dia2, stronger effect = lower value 0.992 | S. cerevisiae deletion strains, locus YOR083W, strain WHI5, stronger effect = lower value 0.994 | S. cerevisiae deletion strains, locus YOR106W, strain vam3, stronger effect = lower value 1.02 | S. cerevisiae deletion strains, locus YOR265W, strain rbl2, stronger effect = lower value 0.984 | S. cerevisiae deletion strains, locus YOR270C, strain vph1, stronger effect = lower value 0.976 | S. cerevisiae deletion strains, locus YOR290C, strain snf2, stronger effect = lower value 0.96 | S. cerevisiae deletion strains, locus YPL051W, strain arl3, stronger effect = lower value 0.994 | S. cerevisiae deletion strains, locus YPL078C, strain atp4, stronger effect = lower value 0.991 | S. cerevisiae deletion strains, locus YPL106C, strain sse1, stronger effect = lower value 0.964 | S. cerevisiae deletion strains, locus YPL240C, strain hsp82, stronger effect = lower value 1.01 | S. cerevisiae deletion strains, locus YPR141C, strain kar3, stronger effect = lower value 1.01 | S. cerevisiae deletion strains, locus YPR163C, strain tif3, stronger effect = lower value 0.984
active: S. cerevisiae deletion strains, locus YJR075W, strain HOC1, stronger effect = lower value 0.394 | S. cerevisiae deletion strains, locus YKL190W, strain CNB1, stronger effect = lower value 0.293 | S. cerevisiae deletion strains, locus YKR001C, strain vps1, stronger effect = lower value 0.338 | S. cerevisiae deletion strains, locus YLR058C, strain SHM2, stronger effect = lower value 0.409 | S. cerevisiae deletion strains, locus YLR102C, strain apc9, stronger effect = lower value 0.702 | S. cerevisiae deletion strains, locus YLR113W, strain HOG1, stronger effect = lower value 0.83 | S. cerevisiae deletion strains, locus YLR268W, strain sec22, stronger effect = lower value 0.409 | S. cerevisiae deletion strains, locus YLR330W, strain CHS5, stronger effect = lower value 0.711 | S. cerevisiae deletion strains, locus YLR342W, strain FKS1 (second series), stronger effect = lower value 0.373 | S. cerevisiae deletion strains, locus YLR371W, strain rom2, stronger effect = lower value 0.8 | S. cerevisiae deletion strains, locus YLR418C, strain cdc73, stronger effect = lower value 0.478 | S. cerevisiae deletion strains, locus YML016C, strain PPZ1, stronger effect = lower value 0.413 | S. cerevisiae deletion strains, locus YML032C, strain rad52, stronger effect = lower value 0.459 | S. cerevisiae deletion strains, locus YML124C, strain tub3, stronger effect = lower value 0.652 | S. cerevisiae deletion strains, locus YMR223W, strain ubp8, stronger effect = lower value 0.393 | S. cerevisiae deletion strains, locus YMR263W, strain SAP30, stronger effect = lower value 0.55 | S. cerevisiae deletion strains, locus YNL067W, strain RPL9B, stronger effect = lower value 0.319 | S. cerevisiae deletion strains, locus YNL128W, strain TEP1, stronger effect = lower value 0.518 | S. cerevisiae deletion strains, locus YNL153C, strain GIM3, stronger effect = lower value 0.701 | S. cerevisiae deletion strains, locus YNL233W, strain BNI4, stronger effect = lower value 0.593 | S. cerevisiae deletion strains, locus YNL307C, strain MCK1, stronger effect = lower value 0.561 | S. cerevisiae deletion strains, locus YNL322C, strain KRE1, stronger effect = lower value 0.496 | S. cerevisiae deletion strains, locus YNR052C, strain pop2, stronger effect = lower value 0.671 | S. cerevisiae deletion strains, locus YOL006C, strain TOP1, stronger effect = lower value 0.405 | S. cerevisiae deletion strains, locus YOL012C, strain htz1 2.03 [resistant] | S. cerevisiae deletion strains, locus YOL147C, strain pex11, stronger effect = lower value 0.603 | S. cerevisiae deletion strains, locus YOR061W, strain CKA2, stronger effect = lower value 0.378 | S. cerevisiae deletion strains, locus YOR069W, strain VPS5, stronger effect = lower value 0.731 | S. cerevisiae deletion strains, locus YOR136W, strain idh2, stronger effect = lower value 0.748 | S. cerevisiae deletion strains, locus YOR144C, strain elg1, stronger effect = lower value 0.586 | S. cerevisiae deletion strains, locus YOR184W, strain ser1, stronger effect = lower value 0.333 | S. cerevisiae deletion strains, locus YOR231W, strain MKK1, stronger effect = lower value 0.822 | S. cerevisiae deletion strains, locus YOR316C, strain cot1, stronger effect = lower value 0.663 | S. cerevisiae deletion strains, locus YPL055C, strain LGE1, stronger effect = lower value 0.525 | S. cerevisiae deletion strains, locus YPL241C, strain CIN2, stronger effect = lower value 0.558 | S. cerevisiae deletion strains, locus YPL256C, strain CLN2, stronger effect = lower value 0.786 | S. cerevisiae deletion strains, locus YPR119W, strain clb2, stronger effect = lower value 0.804 | S. cerevisiae deletion strains, locus YPR167C, strain met16, stronger effect = lower value 0.622 | S. cerevisiae deletion strains, strain wtn01, stronger effect = lower value 0.305 | S. cerevisiae strains, strain wild type, stronger effect = lower value 0.408
